The supplement of paper PMC12645437, “Orthogonal IMiD-Degron Pairs Induce Selective Protein Degradation in Cells” (ACS Chemical Biology, 2025)
In all, about 8,300 sequences were measured (“log2 fold change of degron read counts, EGFP-low vs EGFP+ sorted cells (limma voom), compound-induced degradation”: median about -1.1, highest 2% from about 3.2 on). The entries come from a sample that favours the highest values as a whole.

T1: CRBN, Q96SW2
T1 chain: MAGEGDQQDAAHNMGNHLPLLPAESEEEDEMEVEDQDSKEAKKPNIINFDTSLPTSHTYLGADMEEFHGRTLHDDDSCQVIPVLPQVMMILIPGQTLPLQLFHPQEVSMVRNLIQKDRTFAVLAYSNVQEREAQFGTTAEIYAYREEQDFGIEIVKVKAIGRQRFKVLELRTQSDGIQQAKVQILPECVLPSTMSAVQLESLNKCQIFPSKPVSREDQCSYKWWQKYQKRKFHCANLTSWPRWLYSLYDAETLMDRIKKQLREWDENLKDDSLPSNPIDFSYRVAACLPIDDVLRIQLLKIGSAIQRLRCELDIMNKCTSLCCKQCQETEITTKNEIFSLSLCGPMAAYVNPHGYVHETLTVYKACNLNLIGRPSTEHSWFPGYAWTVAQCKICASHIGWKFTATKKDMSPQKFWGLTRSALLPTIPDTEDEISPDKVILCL

B1: 46F_47K_49N_50I_52G_53A_54K_55F_67L_, Q9UKT9 (peptide)
chain: FKCNICGAKFTQKGNLLRHIKL
B2: 46F_47R_49S_50V_52G_53H_54F_55F_67L_, Q9UKT9 (peptide)
chain: FRCSVCGHFFTQKGNLLRHIKL
B3: 46F_47V_49E_50I_52G_53H_54L_55F_67L_, Q9UKT9 (peptide)
chain: FVCEICGHLFTQKGNLLRHIKL
B4: 46F_47E_49N_50I_52G_53A_54L_55F_67L_, Q9UKT9 (peptide)
chain: FECNICGALFTQKGNLLRHIKL
B5: 46F_47Q_49D_50V_52G_53A_54F_55F_67L_, Q9UKT9 (peptide)
chain: FQCDVCGAFFTQKGNLLRHIKL
B6: 46F_47Y_49D_50Q_52G_53A_54Q_55F_67L_, Q9UKT9 (peptide)
chain: FYCDQCGAQFTQKGNLLRHIKL
B7: 46L_47W_49P_50I_52G_53F_54Y_55C_67L_, Q9UKT9 (peptide)
chain: LWCPICGFYCTQKGNLLRHIKL
B8: 46L_47G_49P_50I_52G_53F_54Y_55C_67L_, Q9UKT9 (peptide)
chain: LGCPICGFYCTQKGNLLRHIKL
B9: 46L_47C_49P_50I_52G_53F_54Y_55C_67L_, Q9UKT9 (peptide)
chain: LCCPICGFYCTQKGNLLRHIKL
B10: 46L_47D_49P_50I_52G_53F_54Y_55C_67L_, Q9UKT9 (peptide)
chain: LDCPICGFYCTQKGNLLRHIKL
B11: 46L_47A_49P_50I_52G_53F_54Y_55C_67L_, Q9UKT9 (peptide)
chain: LACPICGFYCTQKGNLLRHIKL
B12: 46L_47M_49P_50I_52G_53F_54Y_55C_67L_, Q9UKT9 (peptide)
chain: LMCPICGFYCTQKGNLLRHIKL
B13: 46L_47V_49P_50I_52G_53F_54Y_55C_67L_, Q9UKT9 (peptide)
chain: LVCPICGFYCTQKGNLLRHIKL
B14: 46L_47Q_49P_50I_52G_53F_54Y_55C_67L_, Q9UKT9 (peptide)
chain: LQCPICGFYCTQKGNLLRHIKL
B15: 46L_47I_49P_50I_52G_53F_54Y_55C_67L_, Q9UKT9 (peptide)
chain: LICPICGFYCTQKGNLLRHIKL

Target: T1, CRBN, Q96SW2
Experiment: log2 fold change of degron read counts, EGFP-low vs EGFP+ sorted cells (limma voom), compound-induced degradation; higher = more compound-induced degradation of the degron-EGFP fusion; degrons are variants of IKZF1/3 zinc finger 2; compound dose not given here
Conditions: Jurkat, 18 h
Method: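 Pooled library of 8380 IKZF3 ZF2 degron mutants (positions 146-167 varied within the IKZF3 130-189 degron; only the varied core is printed, flanks not printed) fused to EGFP with IRES-mCherry, lentivirally expressed in Jurkat cells. mCherry+ cells were treated with one IMiD compound for 18 h (dose not stated) and FACS-sorted into EGFP-low and EGFP+ populations. Degron sequences were counted by NGS, and log2FC (EGFP-low vs EGFP+) was estimated by limma voom over 3 biological replicates.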

[1] = compound: compound 19 (5-tert-butyl-thalidomide)
[2] = compound: compound 22 (5-morpholino-thalidomide)
[3] = compound: compound 33 (diphenyl IMiD analogue)
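Further: pooled lentiviral library of zinc finger degron-EGFP fusions in mCherry-positive Jurkat cells, FACS-sorted after compound exposure, with degron abundance counted by next-generation sequencing.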

Sequence | log2 fold change of degron read counts [1] | log2 fold change of degron read counts [2] | log2 fold change of degron read counts [3] | log2 fold change of degron read counts (compound: thalidomide)
B1 | -2.4 | -3.54 | -2.58 | -2.17
B2 | -2.15 | -2.33 | -2.44 | -1.78
B3 | -3.22 | -3.09 | -2.38 | -2.39
B4 | -3.14 | -2.25 | -0.0305 | 0.62
B5 | -2.75 | -1.91 | -0.307 | 0.0287
B6 | 0.267 | 1.09 | -0.551 | -2.11
B7 | 2.78 | 3.23 | 2.86 | 2
B8 | 3.53 | 2.7 | 2.46 | 2.1
B9 | 1.68 | 2.29 | 3.16 | 3.24
B10 | -0.0305 | -0.355 | 1.46 | 2.28
B11 | 3.56 | 2.79 | 2.52 | 2.89
B12 | 0.482 | 1.27 | 2.88 | 2.19
B13 | 1.01 | 2.39 | 2.2 | 2.84
B14 | 1 | 1.74 | 2.07 | 3.47
B15 | 0.5 | 1.72 | 1.99 | 2.39
